The sample as a whole holds a higher share of hits than the screen did.
Pf apPOL block: Pf-apPOL inhibitors, biochemical, fluorescence; Recombinant Pf-apPOL, molecular beacon fluorescence, 1.5 h; inhibition, % at 10 µM; 0.25% of 210,000 active; Plasmodium falciparum apicoplast DNA polymerase (apPOL)
mHTT CaM bind: mutant huntingtin-calmodulin interaction inhibitors – biochemical, AlphaScreen, primary screen; AlphaScreen His-mHTT/GST-CaM binding, luminescence; inhibition, % at 15 µM; 3.6% of 190,000 active;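 note: 0% = both proteins with DMSO and 100% = one protein alone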
* marks the source's active call; other numbers are inactive results; . = not tested or not shown. Cut-off read from the data, not from the text of the source: active = inhibition above about 50%; inactive = the rest.

SMILES	Pf apPOL block	mHTT CaM bind
O=C(O)C1CC(=O)N(Cc2ccc(Cl)cc2)C(=Nc2ccc(Cl)cc2)S1 (stereo unspecified)	-13	27
COc1ccc(-n2nc3c(c2NC(=O)c2cc([N+](=O)[O-])ccc2Cl)CSC3)cc1	-6	21
O=C(/C=C/c1ccc(-c2ccccc2)o1)c1cccs1	1	28
c1csc(C2Nc3ccccc3-c3nc4ccccc4n32)c1 (stereo unspecified)	-6	-16
Cc1cc(C)c2ccc(CO)nc2c1O	-11	0
N#CC(C(=O)NCc1ccco1)=C1N=C(NC(=O)c2ccc([N+](=O)[O-])cc2)c2ccccc21	-6	-10
N#Cc1c(C(F)(F)F)cc(-c2cccs2)nc1SCC(=O)Nc1ccc([N+](=O)[O-])cc1	64*	0
CCOc1ccccc1NC(=O)CN(c1ccc(F)cc1)S(C)(=O)=O	66*	-4
CCN(CC)c1ccc(Nc2nc(-c3ccncc3)cs2)cc1	-4	85*
CCN1C(=O)/C(=c2/sc3nc4ccccc4n3c2=O)c2ccccc21	6	-3
COc1cccc2cc(C(=O)NCC(O)c3sccc3C)oc12 (stereo unspecified)	-5	-10
O=C1CSC(c2ccccc2)N1c1ccccc1 (stereo unspecified)	-2	0
Cc1ccc(C)c(C2=NN(C(=O)CN3CCOCC3)C(c3ccccc3F)C2)c1 (stereo unspecified)	-2	62*
CC(/C=C1\N=C(c2ccccc2Br)OC1=O)=C\c1ccccc1	-6	21
COc1ccc(-c2nnc(SCC(=O)N3CCN(C)CC3)nc2-c2ccc(OC)cc2)cc1	54*	29
O=C1C2CCCN2C(c2c(F)cccc2Cl)N1c1nccs1 (stereo unspecified)	1	-8
CCCCC[C@H]1CN(CCCC)C(=O)[C@@H]1CC(=O)NCc1ccccc1	-10	12
O=C(Nc1ccccc1F)C1CC(=O)N(c2ccc(Br)cc2)C1 (stereo unspecified)	0	2
COc1ccc(NC(=O)C2CCCN(c3nnc4cccc(C)n34)C2)cc1 (stereo unspecified)	-3	4
COc1ccccc1-c1nc(C2CCCN(C(=O)c3cccc(Cl)c3)C2)no1 (stereo unspecified)	-1	16
O=[N+]([O-])c1cc([N+](=O)[O-])c2cccnc2c1N1CCOCC1	5	20
CN(C)C=C(C(=S)c1ccccc1)c1ccccc1	-1	.
COc1ccccc1NC1OC(=O)c2ccccc21 (stereo unspecified)	-3	-1
COc1ccc(/C=C2\SC(=O)N(c3ccccc3OC)C2=O)cc1	-4	4
COc1ccc(CN2CCN(C3CCN(C(=O)c4cccc(C)c4)CC3)C2=O)cc1	-1	11
SMILES	Pf apPOL block	mHTT CaM bind
Cc1ccccc1-c1nc(C2CCN(C(=O)c3ccc(Br)cc3)CC2)no1	10	54*
O=C(Nc1c2c(nn1-c1ccc(F)cc1)CSC2)c1ccco1	-7	79*
Nc1nc2ccccc2n1CCOc1ccc(Br)cc1	-2	73*
CC(=O)N1c2c(cc(Br)cc2S(=O)(=O)N2CCc3ccccc32)CC1C (stereo unspecified)	1	20
COC(=O)CNC(=O)N1CCCC1c1c(C)noc1C (stereo unspecified)	0	-5
COc1ccc(C(=O)Nc2c3c(nn2C(C)(C)C)CSC3)cc1	-2	23
COc1cc2c(cc1OC)C(COc1ccccc1OC)N(C(=O)C(C)C)CC2 (stereo unspecified)	0	9
O=S(=O)(c1ccc(C2Nc3c(Cl)cc(Cl)cc3C3C=CCC32)cc1)N1CCOCC1 (stereo unspecified)	-5	26
CC1C2NC(=O)N(Cc3ccccc3)C1(C)Oc1ccccc12 (stereo unspecified)	0	68*
O=C1c2ccccc2C(=O)N1c1ccc(N2C(=O)c3ccccc3C2=O)c(Cl)c1	0	20
CC(C)c1ccc(N2CC(C(=O)Nc3ccccc3C(F)(F)F)CC2=O)cc1 (stereo unspecified)	-3	-30
CCn1nc(-c2ccccn2)nc2c(=O)n(C)c(=O)nc1-2	6	84*
CCN(CC)C(=O)CC(c1ccc(OC)cc1)c1c(OC)cc(OC)c2c(-c3ccccc3)cc(=O)oc12 (stereo unspecified)	9	88*
O=C1CC(c2c[nH]c3ccccc23)C(=O)N1c1ccc(O)cc1 (stereo unspecified)	-4	77*
N#Cc1c(SCC(=O)Nc2nncs2)sc2c(O)cc(=O)[nH]c12	.	54*
COc1cc(/C=C2\C(=O)NC(=O)N(c3ccc(C)cc3)C2=O)cc([N+](=O)[O-])c1O	5	3
CCN1CCN(C2CCN(C(=O)c3ccc(C)cc3)CC2)C1=O	-5	-9
CSc1ccccc1NC(=O)c1cc2n(n1)C(C(F)(F)F)CC(c1ccc3c(c1)OCO3)N2 (stereo unspecified)	-1	45
Cc1ccc(Cl)cc1NC(=O)Cn1nc(N2CCOCC2)c2ccccc2c1=O	-3	6
Cn1nc(C(=O)NCc2ccccc2)c2c1CCN(C(=O)c1cccc(Cl)c1)C2	-11	81*

From PubChem BioAssay
